Measured values from the supplement of paper PMC10849652.
About 8,800 targets were measured; listed, in parts, are those with a hit and a random draw of the rest. About 0.5% of all pairs of compound and target were hits.

How the values were obtained:
Experiment in all cases: log2 fold change, soluble protein after heating vs DMSO (PISA); higher = thermal stabilisation; K562 lysate, 10 uM; active = over 0.2 and 3.5 SD of the protein, either way, in both replicates (recomputed)
[1] = compound: C1=CC=C(C=C1)[C@H](COC2=CC3=C(C=C2)NC(=O)N3)NC(=O)C4=CC=CN(C4=O)CC5=CC(=C(C=C5)F)F
How it was run: (§1)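 Soluble protein was defined as the supernatant remaining after 21,000xg for 90 min, following pooling of heated aliquots and adjustment to 0.5% NP-40 at 4°C. Before that, crude K562 extract at 1 mg/mL protein in PBS pH 7.4 with 1 mM MgCl2 was treated with 10 μM compound for 30 min and heated for 3 min across 48°C-58°C. Quantification used TMTpro 16plex LC-MS/MS with channel sums equalised, and values are log-two fold changes in thermal stability relative to solvent controls from duplicates.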

[2] = compound: CC1=C(SC2=C1C(=N[C@H](C3=NN=C(N32)C)CC(=O)N)C4=CC=C(C=C4)Cl)C
How it was run: as §1

[3] = compound: CC1=C2C(=CC=C1)N=C(N(C2=O)C3=CC=CC=C3C)CN4C=NC5=C(N=CN=C54)N
How it was run: as §1

[4] = compound: Cc1sc2c(c1C)C(c1ccc(Cl)cc1)=N[C@@H](CC(=O)OC(C)(C)C)c1nnc(C)n1-2
How it was run: as §1

[5] = compound: c1ccc([C@@H]2C[C@H]2NC2CCNCC2)cc1
How it was run: as §1

Measured: log2 fold change

MFF isoform 2 (UniProt Q9GZY8)
inactive: [1] 0.044 | [2] -0.029 | [3] -0.009 | [4] -0.049 | [5] -0.125

KRR1 (UniProt Q13601)
inactive: [1] 0.019 | [2] -0.017 | [3] 0.005 | [4] 0.062 | [5] 0.035

MRPL19 (UniProt P49406)
inactive: [1] 0.017 | [2] -0.064 | [3] 0.011 | [4] -0.065 | [5] 0.019

KMT2A isoform 3 (UniProt Q03164)
inactive: [1] 0.043 | [2] 0.09 | [3] -0.009 | [4] -0.025 | [5] 0.016

LZTS1 (UniProt Q9Y250)
inactive: [1] -0.082 | [2] 0.049 | [3] 0.065 | [4] -0.628 | [5] 0.324

MINK1 (UniProt Q8N4C8)
inactive: [1] 0.069 | [2] 0.092 | [3] -0.149 | [4] -0.066 | [5] 0.086

MARCHF6 (UniProt O60337)
UniProt O60337, sequence (O60337 whole entry, looked up): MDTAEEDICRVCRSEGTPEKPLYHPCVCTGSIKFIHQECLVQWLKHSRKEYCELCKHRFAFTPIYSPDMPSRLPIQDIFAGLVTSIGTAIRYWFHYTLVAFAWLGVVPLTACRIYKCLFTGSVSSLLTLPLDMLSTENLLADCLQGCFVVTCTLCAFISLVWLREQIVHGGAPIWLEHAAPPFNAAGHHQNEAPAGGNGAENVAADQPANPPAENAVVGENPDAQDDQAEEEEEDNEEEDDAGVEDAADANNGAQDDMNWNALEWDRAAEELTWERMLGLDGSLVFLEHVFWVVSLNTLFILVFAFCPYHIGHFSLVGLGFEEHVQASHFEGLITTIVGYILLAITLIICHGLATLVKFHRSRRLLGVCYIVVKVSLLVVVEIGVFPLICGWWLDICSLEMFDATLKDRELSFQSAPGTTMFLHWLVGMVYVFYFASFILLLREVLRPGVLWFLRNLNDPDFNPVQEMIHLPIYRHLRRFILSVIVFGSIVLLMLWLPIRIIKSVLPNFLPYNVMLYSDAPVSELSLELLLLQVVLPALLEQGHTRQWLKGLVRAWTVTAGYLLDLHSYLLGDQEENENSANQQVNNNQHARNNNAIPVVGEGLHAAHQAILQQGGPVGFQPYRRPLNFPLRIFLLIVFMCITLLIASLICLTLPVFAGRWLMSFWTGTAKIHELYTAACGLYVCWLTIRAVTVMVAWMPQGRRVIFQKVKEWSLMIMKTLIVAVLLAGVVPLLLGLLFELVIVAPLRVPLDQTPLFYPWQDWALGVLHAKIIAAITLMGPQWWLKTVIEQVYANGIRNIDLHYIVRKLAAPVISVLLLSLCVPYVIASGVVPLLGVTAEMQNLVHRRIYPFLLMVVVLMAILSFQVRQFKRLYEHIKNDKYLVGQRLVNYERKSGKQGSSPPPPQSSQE
inactive: [1] -0.269 | [2] -0.192 | [3] -0.107 | [4] -0.082 | [5] 0.029

MANEA (UniProt Q5SRI9)
inactive: [1] 0.146 | [2] -0.009 | [3] 0.044 | [4] 0.029 | [5] -0.161

LSG1 (UniProt Q9H089)
inactive: [1] 0.068 | [2] 0.038 | [3] 0.084 | [4] -0.028 | [5] -0.044

MAP4 (UniProt E7EVA0)
inactive: [1] -0.024 | [2] -0.002 | [3] 0.037 | [4] -0.018 | [5] -0.041

MACO1 (UniProt Q8N5G2)
inactive: [1] -0.039 | [2] -0.044 | [3] 0.125 | [4] -0.04 | [5] 0.092

MAPK6 (UniProt Q16659)
inactive: [1] 0.062 | [2] -0.015 | [3] -0.016 | [4] -0.001 | [5] -0.037

LIG4 (UniProt P49917)
inactive: [1] -0.04 | [2] 0.083 | [3] -0.056 | [4] -0.002 | [5] 0.078

KIF2C (UniProt Q99661)
inactive: [1] -0.022 | [2] -0.023 | [3] -0.009 | [4] 0.052 | [5] 0.032

MAPK1 (UniProt P28482)
UniProt P28482, sequence (P28482 whole entry, looked up): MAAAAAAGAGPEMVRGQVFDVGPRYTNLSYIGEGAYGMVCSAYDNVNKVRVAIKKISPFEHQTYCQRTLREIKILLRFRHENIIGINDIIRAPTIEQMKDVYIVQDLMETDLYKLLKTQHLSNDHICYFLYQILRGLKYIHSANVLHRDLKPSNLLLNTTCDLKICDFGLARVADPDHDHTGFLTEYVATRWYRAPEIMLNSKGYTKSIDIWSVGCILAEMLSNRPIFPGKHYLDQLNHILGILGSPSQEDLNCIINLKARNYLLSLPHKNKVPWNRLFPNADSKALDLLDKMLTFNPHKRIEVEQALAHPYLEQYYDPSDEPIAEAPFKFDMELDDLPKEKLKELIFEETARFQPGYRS
inactive: [1] 0.045 | [2] -0.006 | [3] -0.016 | [4] 0.039 | [5] 0.012

MRPL35 (UniProt Q9NZE8)
inactive: [1] -0.028 | [2] -0.002 | [3] 0.331 | [4] -0.04 | [5] 0

MORC3 (UniProt Q14149)
inactive: [1] 0.013 | [2] 0 | [3] 0.003 | [4] 0.013 | [5] 0.012

MICU1 isoform 3 (UniProt Q9BPX6)
UniProt Q9BPX6, sequence (Q9BPX6 whole entry, looked up): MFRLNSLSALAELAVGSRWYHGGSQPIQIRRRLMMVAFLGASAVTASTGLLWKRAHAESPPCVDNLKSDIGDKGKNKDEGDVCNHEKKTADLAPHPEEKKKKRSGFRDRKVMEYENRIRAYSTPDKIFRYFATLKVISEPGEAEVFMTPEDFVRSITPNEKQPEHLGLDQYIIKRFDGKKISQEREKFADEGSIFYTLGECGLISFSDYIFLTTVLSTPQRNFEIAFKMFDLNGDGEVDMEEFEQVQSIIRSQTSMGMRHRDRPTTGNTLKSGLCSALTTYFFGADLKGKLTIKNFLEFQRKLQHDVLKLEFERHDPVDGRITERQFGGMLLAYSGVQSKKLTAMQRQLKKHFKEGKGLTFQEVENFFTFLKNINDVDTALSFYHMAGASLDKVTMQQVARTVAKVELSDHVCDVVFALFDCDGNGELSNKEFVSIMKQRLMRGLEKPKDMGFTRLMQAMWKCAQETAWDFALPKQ
inactive: [1] -0.018 | [2] 0.027 | [3] -0.035 | [4] -0.043 | [5] 0.196

KNSTRN (UniProt Q9Y448)
inactive: [1] 0.097 | [2] -0.057 | [3] 0 | [4] 0.002 | [5] 0.034

LAS1L (UniProt Q9Y4W2)
inactive: [1] -0.002 | [2] 0 | [3] -0.023 | [4] 0.02 | [5] -0.026

LRCH3 (UniProt Q96II8)
UniProt Q96II8, sequence (Q96II8 whole entry, looked up): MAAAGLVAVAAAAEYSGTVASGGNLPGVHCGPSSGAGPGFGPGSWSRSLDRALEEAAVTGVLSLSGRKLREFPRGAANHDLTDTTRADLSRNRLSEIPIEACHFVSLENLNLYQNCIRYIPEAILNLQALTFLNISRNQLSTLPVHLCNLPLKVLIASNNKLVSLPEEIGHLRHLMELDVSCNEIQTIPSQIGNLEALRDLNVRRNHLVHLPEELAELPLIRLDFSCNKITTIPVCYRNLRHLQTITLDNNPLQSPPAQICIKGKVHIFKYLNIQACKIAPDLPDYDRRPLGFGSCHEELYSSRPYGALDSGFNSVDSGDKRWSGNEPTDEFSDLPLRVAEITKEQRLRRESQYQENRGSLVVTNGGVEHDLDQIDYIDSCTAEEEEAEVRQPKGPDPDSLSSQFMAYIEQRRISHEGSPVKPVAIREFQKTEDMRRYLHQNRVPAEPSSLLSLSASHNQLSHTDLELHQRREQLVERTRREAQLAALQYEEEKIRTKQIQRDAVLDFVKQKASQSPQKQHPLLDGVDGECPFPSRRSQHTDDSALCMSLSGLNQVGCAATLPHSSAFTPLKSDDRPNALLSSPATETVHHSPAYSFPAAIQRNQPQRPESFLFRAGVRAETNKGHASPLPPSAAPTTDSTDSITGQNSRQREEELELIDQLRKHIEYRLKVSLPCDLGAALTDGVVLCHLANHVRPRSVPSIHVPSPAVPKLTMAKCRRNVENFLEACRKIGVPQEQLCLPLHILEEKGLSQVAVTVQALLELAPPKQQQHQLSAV
inactive: [1] -0.038 | [2] -0.044 | [3] 0.025 | [4] -0.014 | [5] -0.028

LARP4B (UniProt Q92615)
inactive: [1] 0.031 | [2] -0.034 | [3] 0.002 | [4] 0.03 | [5] -0.037

KIF26A (UniProt Q9ULI4)
inactive: [1] 0.044 | [2] -0.011 | [3] 0.053 | [4] 0.09 | [5] -0.018

KLC2 (UniProt Q9H0B6)
UniProt Q9H0B6, sequence (Q9H0B6 whole entry, looked up): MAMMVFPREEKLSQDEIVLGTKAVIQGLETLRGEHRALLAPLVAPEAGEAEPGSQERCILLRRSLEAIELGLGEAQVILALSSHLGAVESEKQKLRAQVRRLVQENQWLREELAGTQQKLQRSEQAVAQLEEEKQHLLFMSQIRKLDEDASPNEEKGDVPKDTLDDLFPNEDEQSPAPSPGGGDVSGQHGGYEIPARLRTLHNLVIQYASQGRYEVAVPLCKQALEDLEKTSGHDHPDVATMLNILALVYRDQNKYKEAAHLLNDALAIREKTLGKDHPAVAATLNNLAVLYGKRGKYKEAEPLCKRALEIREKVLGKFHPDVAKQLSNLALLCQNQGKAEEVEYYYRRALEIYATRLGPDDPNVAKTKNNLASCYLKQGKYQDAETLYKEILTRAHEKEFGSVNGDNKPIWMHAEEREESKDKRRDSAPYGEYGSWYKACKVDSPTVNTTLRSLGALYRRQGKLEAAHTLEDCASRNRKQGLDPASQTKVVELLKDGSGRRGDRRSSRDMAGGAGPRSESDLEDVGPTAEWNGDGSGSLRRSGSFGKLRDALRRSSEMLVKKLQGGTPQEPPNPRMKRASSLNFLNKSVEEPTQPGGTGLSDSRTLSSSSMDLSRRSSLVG
inactive: [1] -0.032 | [2] 0.016 | [3] 0.029 | [4] 0.003 | [5] 0.122

MCMBP (UniProt Q9BTE3)
inactive: [1] -0.016 | [2] 0.035 | [3] 0.019 | [4] -0.013 | [5] 0.057

MRPL12 (UniProt P52815)
inactive: [1] -0.084 | [2] 0.015 | [3] -0.022 | [4] 0.027 | [5] 0.047

MARK2 (UniProt E9PC69)
inactive: [1] 0.003 | [2] -0.004 | [3] 0.071 | [4] -0.043 | [5] 0.035

LPIN1 isoform 7 (UniProt Q14693)
inactive: [1] 0.053 | [2] -0.003 | [3] -0.053 | [4] 0.029 | [5] 0.194

LPCAT1 (UniProt Q8NF37)
inactive: [1] -0.071 | [2] 0.056 | [3] 0.066 | [4] 0 | [5] -0.115

LYRM4 (UniProt Q9HD34)
UniProt Q9HD34, sequence (Q9HD34 whole entry, looked up): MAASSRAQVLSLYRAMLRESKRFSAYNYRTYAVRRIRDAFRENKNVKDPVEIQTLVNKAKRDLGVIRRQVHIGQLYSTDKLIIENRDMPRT
inactive: [1] -0.03 | [2] 0.074 | [3] 0.077 | [4] 0.006 | [5] 0.004

MOCS1 isoform 8 (UniProt Q9NZB8)
inactive: [1] -0.061 | [2] -0.044 | [3] 0.058 | [4] -0.017 | [5] 0.067

KIF22 (UniProt Q14807)
inactive: [1] 0.047 | [2] 0.077 | [3] 0.014 | [4] -0.159 | [5] -0.198

MRPL46 (UniProt Q9H2W6)
inactive: [1] 0.022 | [2] -0.012 | [3] 0.021 | [4] 0.026 | [5] 0.199

LIG3 (UniProt P49916)
inactive: [1] -0.003 | [2] -0.018 | [3] -0.014 | [4] -0.035 | [5] 0.021

MAPK14 isoform 2 (UniProt Q16539)
inactive: [1] 0.008 | [2] -0.053 | [3] 0.014 | [4] -0.028 | [5] 0.154

MARF1 (UniProt Q9Y4F3)
UniProt Q9Y4F3, sequence (Q9Y4F3 whole entry, looked up): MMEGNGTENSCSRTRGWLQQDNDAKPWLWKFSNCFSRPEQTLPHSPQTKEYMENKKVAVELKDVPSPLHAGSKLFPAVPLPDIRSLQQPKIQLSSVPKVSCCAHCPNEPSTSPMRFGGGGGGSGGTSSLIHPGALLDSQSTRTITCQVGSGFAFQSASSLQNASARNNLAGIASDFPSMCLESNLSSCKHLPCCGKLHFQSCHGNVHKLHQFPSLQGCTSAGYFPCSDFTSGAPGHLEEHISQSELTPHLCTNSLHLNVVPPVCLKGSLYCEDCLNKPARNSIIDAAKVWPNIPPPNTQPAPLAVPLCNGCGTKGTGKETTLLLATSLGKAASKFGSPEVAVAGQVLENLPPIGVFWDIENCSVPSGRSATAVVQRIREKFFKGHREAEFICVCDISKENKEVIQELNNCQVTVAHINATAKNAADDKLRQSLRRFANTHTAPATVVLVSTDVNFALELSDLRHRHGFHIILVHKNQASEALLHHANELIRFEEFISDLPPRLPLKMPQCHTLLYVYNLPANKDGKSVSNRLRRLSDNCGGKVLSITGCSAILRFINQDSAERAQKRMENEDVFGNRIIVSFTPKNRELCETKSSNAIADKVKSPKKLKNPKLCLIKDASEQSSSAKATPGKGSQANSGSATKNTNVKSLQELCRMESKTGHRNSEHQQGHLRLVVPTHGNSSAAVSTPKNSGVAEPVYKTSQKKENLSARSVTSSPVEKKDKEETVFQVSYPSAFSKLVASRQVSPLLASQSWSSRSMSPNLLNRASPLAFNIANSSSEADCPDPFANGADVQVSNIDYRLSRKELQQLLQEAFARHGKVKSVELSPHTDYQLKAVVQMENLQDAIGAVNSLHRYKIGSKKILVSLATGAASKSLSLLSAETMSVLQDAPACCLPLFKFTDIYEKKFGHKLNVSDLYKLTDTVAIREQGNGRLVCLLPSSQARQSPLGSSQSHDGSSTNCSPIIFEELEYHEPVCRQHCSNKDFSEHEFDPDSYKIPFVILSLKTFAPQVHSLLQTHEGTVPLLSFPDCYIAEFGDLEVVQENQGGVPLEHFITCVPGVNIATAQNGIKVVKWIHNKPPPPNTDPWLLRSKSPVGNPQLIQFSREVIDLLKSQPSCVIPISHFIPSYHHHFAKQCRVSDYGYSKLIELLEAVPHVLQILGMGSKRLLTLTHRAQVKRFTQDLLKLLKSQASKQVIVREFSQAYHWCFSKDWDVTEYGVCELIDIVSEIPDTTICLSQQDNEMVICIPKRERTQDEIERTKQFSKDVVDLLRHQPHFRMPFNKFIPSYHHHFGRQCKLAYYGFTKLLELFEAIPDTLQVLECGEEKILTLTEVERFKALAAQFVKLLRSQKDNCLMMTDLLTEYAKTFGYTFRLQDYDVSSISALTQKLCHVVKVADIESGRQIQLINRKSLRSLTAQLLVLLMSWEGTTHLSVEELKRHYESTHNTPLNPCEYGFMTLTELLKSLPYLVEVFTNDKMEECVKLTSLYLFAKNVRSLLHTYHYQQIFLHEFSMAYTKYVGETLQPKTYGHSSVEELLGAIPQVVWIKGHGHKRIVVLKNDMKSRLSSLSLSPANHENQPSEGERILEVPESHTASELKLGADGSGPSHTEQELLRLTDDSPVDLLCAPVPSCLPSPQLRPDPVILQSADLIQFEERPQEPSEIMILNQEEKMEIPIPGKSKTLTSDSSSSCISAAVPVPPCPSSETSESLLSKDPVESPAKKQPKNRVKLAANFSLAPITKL
inactive: [1] -0.052 | [2] 0.013 | [3] 0.175 | [4] 0.024 | [5] -0.023
